Laboratory results reported in PubChem BioAssay AID431 (Sanford-Burnham Center for Chemical Genomics, 2006).
The campaign covered roughly 63,000 compounds. About 1,100 (1.7%) were called active. This is one part of a sample in which actives are shown more often than they occur. Results with a measured potency or affinity are listed apart. A number with no mark means an inactive call.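 Rule for the calls: active = compounds whose percent cytotoxicity in the single-dose primary screen, scaled between solvent and toxic-drug controls, exceeds 50; inactive = the rest.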

Assay: cytotoxicity in KRAS-transformed pancreatic duct cells, primary screen, cell-based, fluorescence, HTS (AID 431);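 note: 0% = DMSO solvent wells and 100% = doxorubicin-treated wells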
Conditions: HPDE-C7K KRASV12 cells, Alamar Blue viability, 48 h; at 10 µM; hits give high values

| Structure (SMILES) | cytotoxicity |
| --- | --- |
| O=c1c2ccccc2nc(SCc2cc(F)cc3c2OCOC3)n1Cc1ccco1 | -5.3% |
| CC(C)(NO)/C(=N/O)c1ccc(Br)cc1 | -3.6% |
| COc1ccc(OC)c(NS(=O)(=O)c2ccc3c(c2)CCC(=O)N3)c1 | 3.2% |
| C=CCn1c(=O)c(C(=O)Nc2ccccc2C(=O)OCC)c(O)c2ccccc21 | -8.6% |
| Cc1cc(NC(=O)c2cnn3c(C(F)F)cc(C4CC4)nc23)no1 | 20.6% |
| Cc1cccc(Nc2nc(-c3ccccn3)cs2)n1 | 10.2% |
| Cc1ccc(-c2nnn(CC(=O)N(Cc3cccs3)C(C(=O)NC(C)(C)C)c3ccc(C)o3)n2)o1 (stereo not drawn) | 21.3% |
| CCOc1ccc(-c2nc(N)nc(C)c2-c2ccc(OC)c(OC)c2)c(O)c1 | 9.6% |
| C/C=C/c1ccc(OC)c(OC(C)=O)c1 | 1.5% |
| O=C(Nc1cccc2ccccc12)N1CCN(c2ccccc2)CC1 | 10.4% |
| CC(C)=C1C2C=CC1C(C(=O)Nc1cc(C)ccc1C)C2C(=O)O (stereo not drawn) | -14.9% |
| Cc1noc(/C=C/NCc2cccnc2)c1S(=O)(=O)N(C)CC(=O)N1CCc2ccccc21 | 2.4% |
| CCOc1ccc(C(=O)Nc2c3c(nn2-c2cccc(C)c2C)CS(=O)C3)cc1 (stereo not drawn) | -6.5% |
| CC1CCN(CCNC(=O)C2CCCN(S(=O)(=O)c3cccc4nonc34)C2)CC1 (stereo not drawn) | -4.5% |
| Cc1cc(NC(=O)c2cc3n(n2)C(C(F)(F)F)CC(c2ccc(Cl)c(Cl)c2)N3)no1 (stereo not drawn) | 14.7% |
| Cc1ccc(S(=O)(=O)C(C#N)c2nc3ccccc3nc2N2CCCCC2)cc1 (stereo not drawn) | 0.6% |
| CCOC(=O)Cn1c(=O)n(C2CCCC2)c(=O)c2ccccc21 | -5.4% |
| CCCSC1=N/C(=C\C=C\c2ccco2)C(=O)S1 | 51.9% (active) |
| Cc1ccc2[nH]c(=O)c(CN(Cc3ccccc3)Cc3nnnn3C3CCCC3)cc2c1 | 47.8% |
| CCOc1ccc(-c2nnc(-c3ccco3)o2)cc1OCC | 1.7% |
| COc1ccc(NS(=O)(=O)c2cc(C)ccc2C)cc1 | 35.3% |
| Cc1ccccc1NC(=O)N1C2CCCC1CC(NC(=O)C(C)(C)C)C2 (stereo not drawn) | -3.9% |

| Structure (SMILES) | cytotoxicity |
| --- | --- |
| Nc1ccc(CCS(N)(=O)=O)cc1 | 12.4% |
| C/C=C/COC(=O)c1[nH]c2c(c1C)C(=O)CC(c1ccco1)C2 (stereo not drawn) | 69.1% (active) |
| COC(=O)C(C)NC(=O)C(C)NC(=O)OCc1ccccc1 (stereo not drawn) | 8% |
| CCN1CCCC1CN(Cc1cc2cc(C)cc(C)c2[nH]c1=O)C(=O)Nc1ccccc1OC (stereo not drawn) | 20.9% |
| COc1ccc(N(CC(=O)Nc2cc(Cl)ccc2OC)S(=O)(=O)c2c(C)noc2C)cc1 | 77.1% (active) |
| CC1(C)Cc2c(sc3c2c(=N)n(Cc2ccco2)c(=O)n3CC(=O)Nc2ccc(Cl)cc2)CO1 | 52.6% (active) |
| CCOc1ccc(N(CC(=O)NC2CCCC2)S(=O)(=O)c2c(C)noc2C)cc1 | 4.7% |
| CC(C)CC(=O)Nc1ccc(-c2cn3ccsc3n2)cc1 | 56.7% (active) |
| Cc1c(NC(=O)c2ccc3c(c2)OCO3)cccc1-c1nc2ccccc2o1 | -4.5% |
| CC1CC(c2ccccc2)n2nc(NC(=O)CCc3ccccc3)nc2N1 (stereo not drawn) | 3.9% |
| O=C(Cc1coc2ccc3ccccc3c12)N1CCN(c2ncccn2)CC1 | 0.6% |
| CCOC(=O)c1ccccc1NC(=O)c1cccs1 | -12.9% |
| COc1cccc(C(=O)Nc2ccc(-c3nc4ccccc4o3)c(O)c2)c1 | 24.7% |
| CCSC1=N/C(=C\c2ccc3c(c2)OCO3)C(=O)S1 | 40.9% |
| Cc1nc2cc(C(F)(F)F)ccc2n1C1CCN(CC(=O)N2CCOCC2)CC1 | -14.7% |
| CC(C)CC(NC(=O)COc1ccccc1)C(=O)O (stereo not drawn) | 5.6% |
| CCn1c(SCC(=O)Nc2nc3ccccc3s2)nnc1-c1ccc(OC)cc1 | 78.6% (active) |
| CCC1(C)Cc2c(sc3nc4n(c(=O)c23)CCS4)CO1 (stereo not drawn) | 20.1% |
| Cc1nc(NC(=O)CSc2ccccc2N)sc1C | 3% |
| O=C(CCn1c(=O)[nH]c2ccccc2c1=O)N1CCN(c2cccc(C(F)(F)F)c2)CC1 | -4.3% |
| CCCCCOC(=O)c1[nH]c2c(c1C)C(=O)CC(c1ccco1)C2 (stereo not drawn) | 51.4% (active) |
| COc1ccccc1-c1nnc2sc(-c3cc4ccccc4o3)nn12 | 61.8% (active) |

| Structure (SMILES) | cytotoxicity |
| --- | --- |
| CCOC(=O)C1CCN(c2nc3ccccc3nc2C(C#N)C(=O)OC(C)C)CC1 (stereo not drawn) | 62.8% (active) |
| CC(=O)c1sc(NC(=O)C2(F)C(F)(F)C(F)(F)C(F)(F)C(F)(F)C2(F)F)nc1C | 51% (active) |
| COc1cccc2c1C(=O)c1c(O)c3c(c(O)c1C2=O)C[C@@](O)(C(=O)CO)C[C@@H]3O[C@H]1C[C@H](N)[C@H](O)[C@H](C)O1 | 98.7% (active) |
| COC(=O)c1[nH]c2c(c1C)C(=O)CC(c1cccs1)C2 (stereo not drawn) | 75.6% (active) |
| CCCOC(=O)Nc1ccc(S(=O)(=O)Nn2cnnc2)cc1 | 5.7% |
| COc1cccc(-c2cc(C(=O)N3CCN(c4ncccn4)CC3)c3ccccc3n2)c1 | 15.2% |
| Cc1c(Cl)cccc1Nc1ccccc1C(=O)O | 46% |
| COC(=O)c1sccc1NC(=O)c1ccncc1 | 5.9% |
| CC(=O)Nc1ccc(-c2cn3ccsc3n2)cc1 | 6.9% |
| C=CCNc1nc(-c2sc(NC(C)=O)nc2C)cs1 | 33% |
| CCCOCCOC(=O)c1[nH]c2c(c1C)C(=O)CC(c1cc(OC)ccc1OC)C2 (stereo not drawn) | 53.5% (active) |
| COC(=O)[C@@H](NC(=O)Nc1ccccc1F)C(C)C | 1.9% |
| Cc1ccc(N2CCN(CC(O)COC3CCCCC3)CC2)cc1 (stereo not drawn) | 42.6% |
| CCCc1cc(=O)n2[nH]c(-c3cc(OC)c(OC)c(OC)c3)nc2n1 | -9.7% |
| CC1(C)CC(=O)c2cnn(-c3nc4ccccc4[nH]3)c2C1 | -19% |
| O=C(Nc1ccc(-c2nc3ccccc3o2)cc1)c1ccc2c(c1)OCO2 | 2% |
| OC1C[N+]2(CCCCC2)C1 | -0.4% |
| Cc1sc(NC(=O)CSc2nnc(COc3ccccc3)n2C)c(C#N)c1C | 4.2% |
| COC(=O)c1cccc(NC(=O)CSc2nnc(COc3cccc(C)c3)n2C)c1 | -15.1% |
| O=C(NCc1ccccc1Cl)C1CCN(S(=O)(=O)N2CCCCC2)CC1 | -3.6% |
| O=C(NCCCN1CCN(CCCNC(=O)c2ccc3c(c2)OCO3)CC1)c1ccc2c(c1)OCO2 | -34.5% |
| c1ccc(-c2nc3ccccc3nc2-c2ccccn2)nc1 | 13.9% |

| Structure (SMILES) | cytotoxicity |
| --- | --- |
| Cc1cccc(CN2CCN(C(c3ccccc3)c3ccc(Cl)cc3)CC2)c1 (stereo not drawn) | 85.4% (active) |
| Cc1sc2ncnc(SCc3ccco3)c2c1C | -15.5% |
| O=C(Nc1cc(C(=O)N2CCOCC2)ccc1N1CCCC1)c1cccs1 | -2.1% |
| Cc1occc1-c1nnc(SCc2nc3ccccc3c(=O)n2CC#N)n1C | -5.4% |
| COc1cccc(C(=O)/C=C/Nc2cc(C)ccc2O)c1 | 69.1% (active) |
| CCOC(=O)C1=C(CSc2nc(C)ccc2C#N)OC(N)=C(C#N)C1c1cccc(OC)c1OC (stereo not drawn) | 57.6% (active) |
| Cc1ccccc1-c1nnc(-c2ccc(Br)cc2)o1 | 0.4% |
| O=C(COc1ccc(F)c(Cl)c1)c1ccc[nH]1 | -3.1% |
| COc1ccc(CCNC(=O)C2CCN(C(=O)N(C)C)CC2)cc1OC | -12.4% |
| CC(=O)OCCOc1nc(N(C)C)nc(N(C)C)n1 | -13.1% |
| O=C(NCCCc1ccccc1)c1ccccc1O | -6.1% |
| FC(F)(F)c1cc(-c2ccco2)nc(-n2nnc3ccccc32)n1 | 3.9% |
| COc1cccc(CNC(=O)C2CCN(C(=O)N(C)C)CC2)c1 | -6.1% |
| Cc1nc2cc(CO)ccc2s1 | 1.8% |
| CCC1S/C(=C(\C#N)C(=O)NCc2ccco2)N(c2ccc(Br)cc2)C1=O (stereo not drawn) | -5.6% |
| O=C(Nc1ccc2oc(-c3ccccc3F)nc2c1)c1ccc2c(c1)OCCO2 | 83.6% (active) |
| O=c1oc2ccc3ccccc3c2cc1-c1nnc(-c2ccccc2)o1 | -4.9% |
| CCN(CCNC(=O)C1CCCN(Cc2nc(-c3ccc(OC)cc3)oc2C)C1)c1ccccc1 (stereo not drawn) | 62.7% (active) |
| O=C(CCS(=O)(=O)c1cccc2nsnc12)NCc1ccccc1 | -10.5% |
| O=C1NC(c2ccccc2)(C(F)(F)F)SC2=NCCCN12 (stereo not drawn) | 6.7% |
| COc1ccc(CCNC(=O)C2=COCCO2)cc1 | -8.1% |
| COc1ccc(CCNC(=O)COc2ccc(S(=O)(=O)N3CCOCC3)cc2)cc1 | 8.2% |

| Structure (SMILES) | cytotoxicity |
| --- | --- |
| COc1ccc(NC2=NC3(CCCCC3)N=C(N)N2)cc1 | 10.1% |
| CCCc1nc(N2CCOCC2)c(C#N)c2c1CCCC2 | -0.6% |
| CC1CCCC(NC(=O)CSc2nnc(N)s2)C1C (stereo not drawn) | -4.3% |
| CC(C)Sc1nc(SCC(=O)NCc2ccco2)c2c3c(sc2n1)COC(C)(C)C3 | 0.4% |
| CCCCCn1c(N)c(C#N)c2nc3ccccc3nc21 | 2.3% |
| COc1ccc(OC)c(C2=Nn3c(nnc3-c3cc(OC)c(OC)c(OC)c3)SC2)c1 | 10.4% |
| COc1ccc(S(=O)(=O)NC2CC3CCC2C3)cc1Cl (stereo not drawn) | 5% |
| COC(=O)c1sc(N)c(C(=O)OC)c1COC(=O)c1c(C)noc1C | 56.4% (active) |
| CN1CCN(c2nc(N3CCN(CCO)CC3)nc3ccccc23)CC1 | 8.2% |
| O=C1CCCc2sc3c(c2N1)CCCCC3 | 6.3% |
| O=C(CCSc1nc(-c2ccco2)cc(C(F)(F)F)n1)NCC1CCCO1 (stereo not drawn) | 3.2% |
| CC1(C)Cc2ccccc2-c2nc(NCCCO)n(-c3ccccc3)c(=O)c21 | 12.6% |
| CC(=O)c1c(C)[nH]c(C)c1C(C)=O | -3.5% |
| CCOC(=O)c1[nH]c(C)c(C(=O)Nc2ccc(F)cc2)c1C | -5.4% |
| CCOc1ccc(Cn2c(=O)oc3ccc(C)cc32)cc1OC | -2.4% |
| Cc1csc(NC(=O)C2CCN(C(=O)CSc3nnc(C)n3Cc3ccccc3)CC2)n1 | -14% |
| COc1ccc(C(C)=O)cc1COC(=O)c1c(C)noc1C | 18.5% |
| CCOc1ccc(C2C=C(c3ccc(C)cc3)Nc3nnnn32)cc1 (stereo not drawn) | -11% |
| COC(=O)c1ccc(CSc2nnc(NCc3ccccc3)s2)o1 | -2.2% |
| CC(C)=C(C#N)c1nc2ccccc2s1 | -11.4% |
